Measurements reported in PubChem BioAssay AID1672 (Johns Hopkins Ion Channel Center, 2009).
Screen size: about 310,000 compounds; about 2,600 (0.84%) were called active.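 Rule for the calls: active = fluorescence ratio B-score at or below minus 3 SD of library scores, with starting-brightness B-score within 2 SD (cut at about -4.2 in these data); inactive = the rest.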 The entries come from a sample that favours actives as a whole.

What follows are compounds tested against Inward rectifier potassium channel 2 (Mus musculus) (UniProt P35561) (assay: blocks the mouse Kir2.1 inward-rectifier potassium channel (AID 1672;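 note: channel flux triggered by added potassium and thallium sulfate stimulus; B-score of peak minus minimum fluorescence over baseline after thallium stimulus; more negative B-score means stronger Kir2.1 block with less thallium influx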)). Conditions: HEK293-Kir2.1, FluxOR thallium flux fluorescence; at 10 µM; hits give low values.
Inward rectifier potassium channel 2 (Mus musculus), sequence (P35561 whole entry, looked up): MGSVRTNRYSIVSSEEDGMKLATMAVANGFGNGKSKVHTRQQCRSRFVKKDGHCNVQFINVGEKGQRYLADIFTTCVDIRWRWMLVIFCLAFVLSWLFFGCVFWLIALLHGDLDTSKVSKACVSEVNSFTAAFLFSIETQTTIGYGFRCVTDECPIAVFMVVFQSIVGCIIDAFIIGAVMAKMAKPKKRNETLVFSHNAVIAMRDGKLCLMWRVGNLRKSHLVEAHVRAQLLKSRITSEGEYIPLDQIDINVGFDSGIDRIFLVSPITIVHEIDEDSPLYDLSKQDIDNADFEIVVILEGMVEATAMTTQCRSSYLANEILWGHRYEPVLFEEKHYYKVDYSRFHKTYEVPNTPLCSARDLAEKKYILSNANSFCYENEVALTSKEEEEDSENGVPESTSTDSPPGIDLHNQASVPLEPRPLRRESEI

Q: How did the B-score turn out when `CC(c1ccccc1)(c1ccccc1)c1ccncc1` was run?
A: -4.28 (active)

Q: How did the B-score turn out when `CCN1CCN(c2nc3c(c(=O)[nH]2)CCC3)CC1` was run?
A: 1.68 (inactive)

Q: For `COC(=O)C1=C(c2ccccc2)C[C@@H]2CC[C@H]1N2C(=O)NCc1ccco1`, which B-score is on record?
A: -0.88 (inactive)

Q: For `COC(=O)C1=C(c2cc3ccccc3s2)C[C@@H]2CC[C@H]1N2C(=O)NCCO`, which B-score is on record?
A: -0.7 (inactive)

Q: Which B-score does the source give for `O=c1c2ccccc2nc(/C=C/c2ccco2)n1-c1ccccc1O` here?
A: -0.02 (inactive)

Q: Which B-score does the source give for `O=C(Cc1ccccc1)N1CCN(C2CCCCCC2)CC1` here?
A: -1.16 (inactive)

Q: With `CCOC(=O)C1(CCc2ccccc2)CCN(Cc2ccco2)CC1` as the compound, how does the B-score read?
A: -2.11 (inactive)

Q: Which B-score does the source give for `O=C(Cc1ccccc1[N+](=O)[O-])N1CCN(Cc2ccc3c(c2)OCO3)CC1` here?
A: 0.65 (inactive)

Q: How did the B-score turn out when `Clc1ccc2nc3c(c(-c4ccccc4)c2c1)CNCC3` was run?
A: -7.18 (active)

Q: For `Cc1nc2ccccn2c1P(=S)(N1CCCCC1)N1CCCCC1`, which B-score is on record?
A: -5.35 (active)

Q: `c1ccc(CCN2CCC3(CC2)OCCO3)cc1` was tested. Which B-score did it give?
A: 1.88 (inactive)

Q: With `COC(=O)C1=C(c2cc3ccccc3s2)C[C@@H]2CC[C@H]1N2C(=O)NCc1cccc2ccccc12` as the compound, how does the B-score read?
A: 2.94 (inactive)

Q: How did the B-score turn out when `COc1cccc(N2C(=O)NC(=O)/C(=C\c3cn(C)c4ccccc34)C2=O)c1` was run?
A: 0.09 (inactive)

Q: With `CN(c1ccccc1)c1ccc([N+](=O)[O-])c2nonc12` as the compound, how does the B-score read?
A: -1.89 (inactive)

Q: For `C=CC12CN(C)[C@@H]3C4CO[C@H](C[C@H]41)[C@]1(C(=O)Nc4ccccc41)[C@@H]32` (stereo not given in full), which B-score is on record?
A: -0.31 (inactive)

Q: How did the B-score turn out when `CCN1C(=O)C(=Cc2c(C)n(CC(=O)NCC3CCCO3)c3ccccc23)C(=O)N(CC)C1=S` (stereo not given) was run?
A: 1.19 (inactive)

Q: How did the B-score turn out when `Cc1nn(-c2ccccc2)c(C)c1NC(=O)COC(=O)Cc1ccccc1` was run?
A: -0.02 (inactive)

Q: How did the B-score turn out when `COc1ccc(Br)cc1CNCCc1cccc(Cl)c1` was run?
A: -10.4 (active)

Q: How did the B-score turn out when `CCOc1cccc(=NC2CCCCC2)c2c(C)[nH]c(C)c12` was run?
A: -6.51 (active)

Q: With `O=C1N=c2ccccc2=C/C1=C\c1c(O)[nH]c(=S)[nH]c1=O` as the compound, how does the B-score read?
A: 0.39 (inactive)

Q: `CCCCn1c(=O)c(C(=O)Nc2ccccc2Cl)c(O)c2ccccc21` was tested. Which B-score did it give?
A: -1.32 (inactive)

Q: With `COC(=O)C1=C(c2ccccc2)C[C@@H]2CC[C@H]1N2C(=O)N1CCCCC1` as the compound, how does the B-score read?
A: -0.79 (inactive)

Q: Which B-score does the source give for `COc1ccc2c(c1)[C@]13CCCCC1C(C2)N(C)CC3` (stereo not given in full) here?
A: -0.18 (inactive)

Q: `COc1ccc(N2C(=O)/C(=C/c3ccco3)C(=O)NC2=S)cc1` was tested. Which B-score did it give?
A: -1 (inactive)

Q: How did the B-score turn out when `CC[C@H]1CC2CN3CCc4c([nH]c5ccccc45)C(C(=O)OC)(C2)C13` (stereo not given in full) was run?
A: -2.28 (inactive)

Q: `Cc1cc2ccccn2c1C(C[N+](=O)[O-])c1c(F)cccc1Cl` (stereo not given) was tested. Which B-score did it give?
A: -0.86 (inactive)

Q: For `NCCc1c[nH]c2ccc(O)cc12`, which B-score is on record?
A: -0.71 (inactive)

Q: Which B-score does the source give for `COc1ccccc1C1=NCc2nnc(CSC)n2-c2ccc(Cl)cc21` here?
A: 0.29 (inactive)

Q: With `Cc1ccc(S(=O)(=O)N(C)c2ccc(C(=O)NCC3(N(C)C)CCCCC3)cc2)cc1` as the compound, how does the B-score read?
A: 0.21 (inactive)

Q: With `Oc1cc2c(cc1CN1CCN(c3ccccc3)CC1)OCO2` as the compound, how does the B-score read?
A: -0.91 (inactive)

Q: For `COc1ccc(CNCCc2c[nH]c3ccccc23)cc1OC`, which B-score is on record?
A: 0.17 (inactive)

Q: How did the B-score turn out when `CNCC(O)c1cc(F)c(OCc2ccccc2)c(OCc2ccccc2)c1F` (stereo not given) was run?
A: -10.4 (active)

Q: How did the B-score turn out when `COC(=O)C1=C(c2cc3ccccc3o2)C[C@@H]2CC[C@H]1N2C(=O)NC1CCCCC1` was run?
A: -0.65 (inactive)

Q: Which B-score does the source give for `COC(=O)C1=C(c2cc3ccccc3s2)C[C@@H]2CC[C@H]1N2C(=O)NC(C)C` here?
A: -1.96 (inactive)

Q: Which B-score does the source give for `O=C(C1CC(=O)N(C2CCCC2)C1)N1CCC2(CC1)OCCO2` (stereo not given) here?
A: 0.05 (inactive)

Q: Which B-score does the source give for `COc1ccc2c(c1O)-c1cccc3c1[C@@H](C2)N(C)CC3` here?
A: -0.89 (inactive)

Q: For `COc1ccc(CNCCc2ccc3c(c2)OCO3)c(OC)c1OC`, which B-score is on record?
A: 0.87 (inactive)

Q: How did the B-score turn out when `C/C(=N/O)c1ccc2ccc3ccccc3c2c1` was run?
A: -0.33 (inactive)

Q: Which B-score does the source give for `c1ccc(C2NCc3ccccc3-n3cccc32)cc1` (stereo not given) here?
A: -6.08 (active)

Q: For `CN(C)CCN(CC1CCCN(Cc2ccccc2F)C1)C(=O)Cc1ccc(F)c(F)c1` (stereo not given), which B-score is on record?
A: -0.57 (inactive)

Q: `CCCCCn1c(=O)c(C(=O)NCc2ccccc2)c(O)c2ccccc21` was tested. Which B-score did it give?
A: 1.46 (inactive)

Q: `COc1ccc(C(=O)CC2C(=O)N(C)C(=O)N(C)C2=O)cc1` was tested. Which B-score did it give?
A: 0.17 (inactive)

Q: `Cc1ccc(C2CN(C)CC2C(=O)c2ccc(F)cc2)cc1` (stereo not given) was tested. Which B-score did it give?
A: -2.69 (inactive)

Q: Which B-score does the source give for `CCOc1ccc(-c2cc(C)[n+](CCN(CC)CC)c(-c3ccc(OCC)cc3)c2)cc1` here?
A: -4.58 (active)

Q: For `Fc1ccc(N2CCN(Cc3ccc4c(c3)OCO4)CC2)cc1`, which B-score is on record?
A: -6.26 (active)

Q: `COc1ccc(C2NCc3ccc4c(c3-n3cccc32)OCO4)cc1OC` (stereo not given) was tested. Which B-score did it give?
A: -0.31 (inactive)

Q: How did the B-score turn out when `CCC(C)n1c(O)c(/C=N/Nc2nc3c(c(=O)n(C)c(=O)n3C)n2C)c(=O)[nH]c1=S` (stereo not given) was run?
A: 1.97 (inactive)

Q: How did the B-score turn out when `CCN(CC)C(=O)c1ccc(NC(=O)c2sccc2-c2ccccc2)cc1` was run?
A: 0.02 (inactive)

Q: For `CCCCCCCCCCCCn1ccc(=N)cc1`, which B-score is on record?
A: -13 (active)

Q: `COC(=O)N(c1ccc(OC)cc1)P1(=S)OCCC(C)O1` (stereo not given) was tested. Which B-score did it give?
A: -0.02 (inactive)
